Screens: PubChem, several laboratories
Rows were chosen to be rich in hits. Some 3.8% of all compounds tested hit in one or more screens of this group.
Yeast superoxide: reduction of superoxide in aged yeast, primary screen, HTS; superoxide response (% of plate mean), % at 10 µM; S. cerevisiae aged cells, superoxide DHE fluorescence; hits give low values; 330,000 compounds, 0.18% hits;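 active = superoxide response under a set limit, about three screen SD below normal, cut at about 65% in these data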;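 also: yeast aged for seven days with compound at 30 °C before DHE staining; 100% = average MFI of all compound-treated wells on the plate with controls excluded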
FAS TE block: FAS thioesterase domain inhibitors, primary screen, biochemical, fluorescence intensity, uHTS. recombinant FAS-TE, OMFH fluorogenic substrate, fluorescence endpoint. 360,000 compounds, 0.67% hits. Fatty acid synthase (Homo sapiens), P49327. inhibition, % at 15 µM;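 active = compounds whose normalised, plate-corrected inhibition of enzyme fluorescence in the single-dose primary screen is 50% or more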;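 also: 0% = DMSO with enzyme and 100% = substrate without enzyme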
Target sequence (P49327 whole entry, looked up, the tested form may be a part): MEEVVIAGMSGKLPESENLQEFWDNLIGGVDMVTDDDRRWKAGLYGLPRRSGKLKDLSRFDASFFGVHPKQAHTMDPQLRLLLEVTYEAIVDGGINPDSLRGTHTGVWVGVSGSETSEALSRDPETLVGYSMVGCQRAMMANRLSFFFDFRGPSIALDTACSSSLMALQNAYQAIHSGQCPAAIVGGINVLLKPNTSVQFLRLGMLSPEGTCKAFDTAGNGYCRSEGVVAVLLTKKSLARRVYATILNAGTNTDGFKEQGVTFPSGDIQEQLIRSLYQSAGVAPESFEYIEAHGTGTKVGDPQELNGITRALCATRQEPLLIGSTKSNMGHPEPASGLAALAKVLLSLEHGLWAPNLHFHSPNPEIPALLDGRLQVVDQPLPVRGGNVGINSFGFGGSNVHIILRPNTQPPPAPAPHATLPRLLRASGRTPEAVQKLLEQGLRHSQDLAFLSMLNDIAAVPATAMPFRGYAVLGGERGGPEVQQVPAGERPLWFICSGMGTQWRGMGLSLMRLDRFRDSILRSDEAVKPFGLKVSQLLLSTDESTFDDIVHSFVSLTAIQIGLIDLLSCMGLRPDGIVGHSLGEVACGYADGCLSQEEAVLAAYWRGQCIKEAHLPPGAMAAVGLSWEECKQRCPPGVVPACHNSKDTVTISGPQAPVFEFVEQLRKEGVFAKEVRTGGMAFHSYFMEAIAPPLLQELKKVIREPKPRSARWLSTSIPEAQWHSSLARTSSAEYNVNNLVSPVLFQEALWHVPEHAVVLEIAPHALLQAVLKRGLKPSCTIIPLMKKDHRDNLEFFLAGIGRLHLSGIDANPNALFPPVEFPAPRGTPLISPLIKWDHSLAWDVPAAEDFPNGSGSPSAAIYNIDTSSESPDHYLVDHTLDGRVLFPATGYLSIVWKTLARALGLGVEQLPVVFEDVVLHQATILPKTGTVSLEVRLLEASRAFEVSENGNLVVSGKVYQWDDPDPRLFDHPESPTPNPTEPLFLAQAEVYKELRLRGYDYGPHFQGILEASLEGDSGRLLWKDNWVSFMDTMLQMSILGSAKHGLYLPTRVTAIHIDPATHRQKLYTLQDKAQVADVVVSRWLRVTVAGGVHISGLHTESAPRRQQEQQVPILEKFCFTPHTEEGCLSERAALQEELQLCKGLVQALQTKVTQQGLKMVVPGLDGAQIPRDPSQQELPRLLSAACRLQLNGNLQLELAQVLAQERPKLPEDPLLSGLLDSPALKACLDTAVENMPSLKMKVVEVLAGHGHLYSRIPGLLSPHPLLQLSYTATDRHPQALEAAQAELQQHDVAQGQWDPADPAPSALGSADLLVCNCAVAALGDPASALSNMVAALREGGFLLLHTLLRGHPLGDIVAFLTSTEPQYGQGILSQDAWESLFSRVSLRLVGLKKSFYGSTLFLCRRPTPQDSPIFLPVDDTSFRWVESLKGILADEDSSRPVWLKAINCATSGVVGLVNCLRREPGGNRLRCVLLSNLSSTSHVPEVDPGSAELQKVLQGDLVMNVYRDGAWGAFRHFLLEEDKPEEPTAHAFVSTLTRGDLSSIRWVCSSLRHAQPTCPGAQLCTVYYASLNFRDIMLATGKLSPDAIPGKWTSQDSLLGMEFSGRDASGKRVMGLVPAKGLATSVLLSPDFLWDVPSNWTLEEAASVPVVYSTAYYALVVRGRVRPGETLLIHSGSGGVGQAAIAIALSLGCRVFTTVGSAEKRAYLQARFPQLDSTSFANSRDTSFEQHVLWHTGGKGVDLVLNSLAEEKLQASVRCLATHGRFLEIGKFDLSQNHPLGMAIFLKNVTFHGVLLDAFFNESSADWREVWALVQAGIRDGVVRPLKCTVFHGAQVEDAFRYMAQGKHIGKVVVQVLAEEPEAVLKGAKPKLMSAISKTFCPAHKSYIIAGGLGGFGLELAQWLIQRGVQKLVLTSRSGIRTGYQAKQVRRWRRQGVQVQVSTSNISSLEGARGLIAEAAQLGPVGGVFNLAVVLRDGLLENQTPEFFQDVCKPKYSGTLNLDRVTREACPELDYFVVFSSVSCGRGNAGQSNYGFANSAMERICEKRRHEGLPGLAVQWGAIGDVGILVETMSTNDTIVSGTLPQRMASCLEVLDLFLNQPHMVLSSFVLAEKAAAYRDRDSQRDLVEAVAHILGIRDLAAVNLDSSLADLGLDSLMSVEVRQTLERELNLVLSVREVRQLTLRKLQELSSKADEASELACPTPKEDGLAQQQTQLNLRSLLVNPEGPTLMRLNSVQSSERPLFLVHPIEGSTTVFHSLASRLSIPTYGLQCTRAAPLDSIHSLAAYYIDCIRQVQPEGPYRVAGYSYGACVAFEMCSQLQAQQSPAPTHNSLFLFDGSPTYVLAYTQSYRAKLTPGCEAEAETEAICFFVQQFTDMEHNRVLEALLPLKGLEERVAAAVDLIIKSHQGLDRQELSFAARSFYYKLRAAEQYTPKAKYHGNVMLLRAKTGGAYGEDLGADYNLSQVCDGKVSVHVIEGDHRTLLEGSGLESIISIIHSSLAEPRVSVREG
aDG glyco act: activators of alpha-DG glycosylation, primary screen, uHTS, Pro5-aDG cells, AlphaScreen | alpha-DG glycosylation AlphaScreen (IIH6); 0% Pro5, 100% B10-LARGE cell signal | activation, % at 10 µM | 360,000 compounds, 0.22% hits;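 active = activation of at least 8% versus controls, or a plate z-score of at least 8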;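 also: Pro5 are CHO cells carrying HIG-tagged alpha-DG that lacks glycosylation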
MPTP block: mitochondrial permeability transition pore inhibitors, primary screen, biochemical, isolated mouse mitochondria, absorbance | Ca2+ swelling absorbance, 30 min | inhibition, % at 10 µM | 360,000 compounds, 1.4% hits;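 active = inhibition of 50% or more, scaled per plate between neutral and stimulator controls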;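 also: 0% = DMSO wells given calcium and 100% = 1 mM EGTA wells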
SUMO Mot1 rescue: yeast Mot1-301 growth rescue at high temperature, primary screen, SUMOylation pathway inhibitor project, S. cerevisiae, ATP luminescence, 38.5C; S. cerevisiae Mot1-301 growth rescue; percent above DMSO median, 100 means doubled; growth rescue, % at 18.8 µM; 320,000 compounds, 1% hits; AID 2716, 2010;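 active = every valid replicate shows activation above 250% relative to neutral control wells; inactive = the rest, any valid replicate at or below 250%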;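 also: OY570 slx delta 5 strain wells were the positive control but not used for scaling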
H9c2 protect: cardioprotection against H2O2-induced cell death, primary screen, uHTS, H9c2 cells, ATPLite luminescence; H9c2 cardiomyocytes, H2O2 injury protection, 2 h; protection from H2O2 cell death, % at 20 µM; AID 588492, 2011; 360,000 compounds, 0.63% hits;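 active = compounds giving at least 50% protection of heart cells from peroxide-induced death in the single-dose screen, raw or plate-pattern-corrected value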;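 also: 0% = DMSO wells with peroxide and 100% = DMSO wells without peroxide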
aDG glyco conf: alpha-DG glycosylation enhancers, retest, confirmation, single concentration, Pro5-aDG cells; shares compounds with aDG glyco act; IIH6 AlphaLISA; scaled to LARGE-overexpressing B10 cells as 100%; activation, % at 10 µM (by protocol); 600 compounds, 17% hits;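 active = activation of at least 7% in one or more replicates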;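 also: cells exposed to compound for two days before detection; 0% = DMSO-treated Pro5 cells and 100% = DMSO-treated B10-LARGE cells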
* marks the source's active call; other numbers are inactive results; . = no result shown.

SMILES | Yeast superoxide | FAS TE block | aDG glyco act | MPTP block | SUMO Mot1 rescue | H9c2 protect | aDG glyco conf
COc1ccccc1NC(=O)Nc1nc(C(N)Cc2ccccc2)cs1 (stereo not given) | . | -8 | 7.4* | 5 | . | 4 | 6.9*
Cc1ccc(NC(=O)c2ccc([N+](=O)[O-])s2)cc1S(=O)(=O)N1CCOCC1 | 108 | 0 | 9.0* | 7 | -2 | -16 | 6.1*
COc1ccc2cc(CN(C(=O)Nc3ccccc3)C3CCCC3)c(=O)[nH]c2c1 | 96 | 11 | 16* | 3 | -9 | 2 | -1
COc1ccc(-c2nc(-c3ccccc3)c(-c3cccs3)[nH]2)cc1OC | 108 | 18 | 1 | 3 | 142 | 26 | .
CCCCN(C)C(=O)c1[nH]c(C(F)(F)F)nc1-c1ccccc1 | . | -11 | 0 | 0 | . | 3 | .
O=C(CSc1nc2ccccc2s1)CSc1nc2ccccc2s1 | 107 | 26 | 6.8* | 4 | 44 | -3 | -1
O=c1[nH]c2cc3ccccc3cc2nc1-c1nnnn1Cc1ccccc1 | . | -1 | 0 | 1 | . | . | .
C(=N\c1nc2ccccc2n1CCN1CCCCC1)/c1ccc2c(c1)OCO2 | 113 | -4 | 7.8* | 19 | 8 | 6 | 2
COc1ccc(C(=O)C2CCN(CC(=O)Nc3ccc(C)cc3)CC2)cc1 | 98 | 6 | 0 | 0 | 0 | -1 | .
CCC(CC)C(=O)N1c2ccc(F)cc2CCC1C (stereo not given) | 94 | -9 | 0 | 2 | -8 | -8 | .
Cc1nc2ccc3nc(NC(=O)c4ccc5c(c4)OCCO5)sc3c2s1 | 107 | 0 | 7.7* | 1 | 13 | 3 | -1
COC(=O)C1=C(C)NC(=S)NC1c1ccc(OC(=O)c2ccco2)cc1 (stereo not given) | 96 | -3 | 5.3* | -5 | . | 5 | 2
Cc1c(O)cc2c(c1O)C(=O)CC(c1ccc(O)cc1)O2 (stereo not given) | 120 | 8 | 4.7* | 2 | 10 | 1 | -1
CCOC(=O)C1=NN2C(O)C3(C)CC(C(=O)OCC)=NN3C(O)C2(C)C1 (stereo not given) | . | -9 | 0 | 0 | . | 7 | .
COC(=O)COc1ccc(S(=O)(=O)Nc2ccc(C(N)=O)cc2)cc1Cl | 133 | -3 | 77* | -2 | 24 | 29 | -1
O=C([C@H]1O[C@@H](n2ccc(=O)[nH]c2=O)[C@H](O)[C@@H]1O)N1CCN(c2ccc(Cl)cn2)CC1 | . | -5 | 0 | 0 | . | 3 | .
O=C(NCCCCc1ccccc1)c1cccc(NC(=O)C2CC2)c1 | . | -1 | 0 | 1 | . | 9 | .
CCOc1cccc(-c2cc(N3CCN(CCO)CC3)n3nccc3n2)c1 | . | -2 | 6.0* | 1 | . | 0 | -1
COc1ccc(C(C)=O)cc1COC(=O)CNC(=O)C1CCCCC1 | 89 | -6 | 9.1* | -1 | 9 | 18 | 0
Cn1c(=O)c2cc(NC(=O)NCCc3ccccc3)ccc2n1Cc1ccc(F)cc1 | . | 3 | 0 | -1 | . | -5 | .
CSCCC(C(=O)Nc1c(C)cccc1C)N1CCC(Cc2ccccc2)CC1 (stereo not given) | . | 26 | 4 | -1 | . | -4 | .
O=C(OCc1cc(=O)n2ccsc2n1)c1ccccc1NCCO | 95 | -5 | 0 | 0 | -4 | 26 | .
COc1cc(-c2nnc(-c3ccccc3)o2)cc(OC)c1OC | 94 | 9 | 0 | -2 | . | 36 | .
Cn1c(=O)oc2cc(S(=O)(=O)NCCC(=O)NCCc3ccccc3)ccc21 | 90 | 2 | 4.3* | 3 | 146 | -3 | 1
Cc1cccc(N=C2NC(=O)CS2)c1 | 104 | -7 | 6.4* | -1 | 1 | -2 | 1
SMILES | Yeast superoxide | FAS TE block | aDG glyco act | MPTP block | SUMO Mot1 rescue | H9c2 protect | aDG glyco conf
Cc1cc(C)cc(NS(=O)(=O)c2csc(C(N)=O)c2)c1 | 96 | 2 | 0 | 1 | -10 | 0 | .
Cc1nn(C)cc1C1C2=C(CC(C)(C)CC2=O)N(c2ccccc2)C2=C1C(=O)CC(C)(C)C2 | 108 | -5 | 4.2* | -1 | -21 | 13 | -1
CC(C)NC(=O)N(C)C[C@H]1Oc2ccc(NC(=O)Cc3ccccc3)cc2C(=O)N([C@H](C)CO)C[C@@H]1C | 91 | -4 | 9.5* | -2 | 1 | -4 | -1
COc1cc(C(=O)NCC(c2cccs2)N2CCOCC2)ccc1OCc1ccc(Cl)cc1 (stereo not given) | . | 14 | 0 | -1 | . | -6 | .
Cn1nccc1C(=O)Nc1cc(Cl)ccc1Cl | 81 | -7 | 2.7* | 1 | 4 | -2 | -1
Cc1cc2ccccc2n1CCNC(=O)C1CC1 | 96 | -5 | 7.8* | 3 | -3 | 10 | 0
Cc1ccc(NC(=O)COC(=O)CN2CCSC2=O)cc1Cl | . | -3 | 0 | 1 | . | 0 | .
COC(=O)C1=C(C)NC(C)=C(C(=O)OC)C1c1ccc(OC(=O)c2ccco2)cc1 | 71 | 3 | 0 | -8 | -18 | 6 | .
CC(=O)c1c(C)[nH]c(C(=O)CN2CCN(S(=O)(=O)c3ccccc3F)CC2)c1C | 90 | -1 | 1 | 1 | -7 | -10 | .
O=C(COc1ccc2ccc(=O)oc2c1)N1CCN(C(=O)C2COc3ccccc3O2)CC1 (stereo not given) | 91 | 0 | 7.8* | -1 | -3 | 0 | 0
O=C(CNC(=O)c1ccccc1F)NCc1ccncc1 | 95 | -8 | 5.9* | -2 | -6 | -2 | 1
CC1(NC(=O)Nc2cc([N+](=O)[O-])ccc2O)CCS(=O)(=O)C1 (stereo not given) | 103 | -3 | 6.9* | -1 | -4 | -1 | 0
O=C(C1CCN(c2nnc(-n3cccc3)s2)CC1)N1CCN(c2cccc(C(F)(F)F)c2)CC1 | 96 | -2 | 8.0* | 0 | -16 | -16 | 0
NC(c1csc(Nc2cc(Oc3ccccc3)ncn2)n1)C1CCCCC1 (stereo not given) | . | -1 | 9.7* | 5 | . | -8 | 11*
